Measured values published in PubChem BioAssay AID2551 (National Center for Advancing Translational Sciences (NCATS), 2010).
“And” between values parts separate entries of the source, which are not always exact repeats. Identical values can stand only once. Among all 310,000 compounds or so, about 17,000 (5.5%) were called active. Entries that show only a call come without a potency. Not shown: some 11% with an inconclusive outcome. Calls come from the whole dose curve; as a rule, active = well fitted inhibition curve with a large enough effect; inconclusive = small, poorly fitted or top-dose-only effect, or effect the other way; inactive = no such curve, though single readings can be large or run the other way. Many of the other results were omitted from the sample, so actives are more common in it than they were. The source holds several records for some structures; these can differ, active in one and inactive in another.

Target: Nuclear receptor ROR-gamma (Mus musculus) (UniProt P51450)
Sequence (P51450 whole entry, looked up): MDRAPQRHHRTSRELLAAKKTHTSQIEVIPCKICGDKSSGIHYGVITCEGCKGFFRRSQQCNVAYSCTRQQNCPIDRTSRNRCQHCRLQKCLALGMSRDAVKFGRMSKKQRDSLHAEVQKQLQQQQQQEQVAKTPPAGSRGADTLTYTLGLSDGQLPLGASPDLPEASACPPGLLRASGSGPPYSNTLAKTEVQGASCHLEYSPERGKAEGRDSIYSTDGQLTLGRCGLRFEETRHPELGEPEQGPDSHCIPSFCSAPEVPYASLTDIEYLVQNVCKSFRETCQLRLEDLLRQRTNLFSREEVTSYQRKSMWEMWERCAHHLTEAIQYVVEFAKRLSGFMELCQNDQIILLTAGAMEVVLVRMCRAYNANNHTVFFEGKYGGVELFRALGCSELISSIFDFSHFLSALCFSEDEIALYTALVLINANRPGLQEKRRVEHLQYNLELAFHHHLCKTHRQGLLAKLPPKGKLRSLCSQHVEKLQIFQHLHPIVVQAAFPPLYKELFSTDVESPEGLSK
Test: qHTS for inhibitors of ROR gamma transcriptional activity; note: nearly all actives have a fitted effect of over 60% in size
Conditions: Drosophila S2 Gal4-RORgamma UAS-luciferase reporter, 20 h; series mostly up to 53.6 µM
Method in brief: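 Luciferase reporter read in Schneider cells carrying Gal4-RORγ (mouse) and UAS-Photinus luciferase; cells given compound 1 h before 700 uM copper sulfate induction, then incubated 20 h at ambient temperature.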
Potency is the fitted concentration of half-maximal effect.

Row | SMILES | Potency | activity change, negative = inhibition
1 | C=CCn1c(C23CC4CC(CC(C4)C2)C3)n[nH]c1=S | 2.82 µM (active) | –
2 | O=C(CCc1ccccc1)Nc1ccnn1C1CCN(Cc2ccc(OCCO)cc2)CC1 | inactive | –
3 | COc1ccc(CN(C)C(=O)Cc2c[nH]c3ccccc23)c(OC)c1OC | inactive | –
4 | Fc1ccc(/C=N/Nc2nc(-c3cccnc3)nc3ccccc23)cc1 | inactive | –
5 | O=C(N/N=C/c1ccccc1O)C1CCCC1 | 0.158 µM (active) | –
6 | CCOC(=O)C1=C(C)NC(=S)NC1c1cccs1 (configuration not stated) | – | -23.4% [at 10 µM] (inactive)
7 | Cc1ccccc1NC(=S)N(CCCN1CCOCC1)Cc1cccs1 | inactive | –
8 | CCOc1ccc(N(C(=O)c2snc(C(N)=O)c2N)C(C(=O)NCC2CCCO2)c2c[nH]c3ccccc23)cc1 (configuration not stated) | inactive | –
9 | CCOc1cccc(/C=N/NC(=S)NCCN2CCOCC2)c1O | 1.41 µM (active) | –
10 | O=C(NCc1cccc(Cl)c1)C1CCN(c2nnc(N3CCCC3=O)s2)CC1 | inactive | –
11 | O=C(O)C1CCCN1C1=NS(=O)(=O)c2ccccc21 (configuration not stated) | inactive | –
12 | CCc1ccc(NC(=O)CCNS(=O)(=O)c2cccs2)cc1 | inactive | –
13 | COc1ccc(Cc2nnc(N/N=C/c3ccccc3O)[nH]c2=O)cc1OC | 3.98 µM (active) | –
14 | CC(C)CN(Cc1c(O)ccc2c(=O)c(-c3ccccc3)coc12)CC(C)C | – | 27% [at 1.91 µM] (inactive)
15 | O=C(CCOc1ccccc1)NCc1ccccc1 | – | 5.22% [at 0.365 µM] (inactive)
16 | COc1ccc(NC(=O)C(C)N2c3cccc4cccc(c34)S2(=O)=O)c(OC)c1 (configuration not stated) | inactive | –
17 | COc1cc(-n2c(C)nc3cc(C(=O)NCc4ccco4)ccc32)cc(OC)c1OC | inactive | –
18 | Cc1c(NC(=O)c2cccnc2)c(=O)n(-c2ccccc2)n1C | inactive | –
19 | COc1ccc(C(=O)NCc2nnc(SCC(=O)Nc3cccc(OC)c3)o2)cc1 | inactive | –
20 | CCCc1ccc(OCC(O)CN2CCN(C(=O)OCC)CC2)cc1 (configuration not stated) | inactive | –
21 | CCOc1ccc(/C=N/NC(N)=S)cc1 | 5.01 µM (active) | –
22 | Cc1nnc(N/N=C/c2ccccn2)[nH]c1=O | inactive | –
23 | O=C(c1c(F)cccc1Cl)N1CCN(S(=O)(=O)c2ccc3c(c2)OCCCO3)CC1 | inactive | –
24 | Cc1cccc(OCC(O)Cn2c(N3CCCCC3)nc3c2c(=O)[nH]c(=O)n3C)c1 (configuration not stated) | inactive | –
25 | CC(=O)Nc1ccc(NC(=S)NC(=O)/C=C/c2ccccc2)cc1 | inactive | –
26 | Cc1cccc(C(=O)NC(=S)N2CCN(c3ccc([N+](=O)[O-])cc3)CC2)c1 | 0.447 µM (active) | –

Row | SMILES | Potency | activity change, negative = inhibition
27 | Cc1cc(O)c(C2(O)C(=O)Nc3ccccc32)cc1C (configuration not stated) | inactive | –
28 | COc1ccc(C(=O)NC2=NCCS2)c(OC)c1 | 11.2 µM (active) | –
29 | Cc1ccc(SCCC(=O)NCc2ccccn2)cc1 | 8.91 µM (active) | –
30 | Nc1nc(SCC(=O)Nc2ccc(Cl)cc2C(F)(F)F)n[nH]1 | inactive | –
31 | CCCCCCC(=O)N(O)C1CC(=O)N(c2ccccc2)C1=O (configuration not stated) | 2.82 µM (active) | –
32 | Cc1cc2occ(CC(=O)NNC(=O)c3ccccc3F)c2cc1C | inactive | –
33 | Cc1ccc(C(=O)CNc2ccc(F)cc2)cc1 | inactive | –
34 | Cc1cc(Cl)ccc1NC(=S)NCCCN1CCCC1=O | inactive | –
35 | Cc1cccn2c(=O)c3cc(C(=O)NCC4CCCO4)c(=N)n(Cc4ccc(F)cc4)c3nc12 (configuration not stated) | inactive | –
36 | CC1CCCN(S(=O)(=O)c2ccc(C(=O)Nc3nnc(-c4ccncc4)o3)cc2)C1 (configuration not stated) | inactive | –
37 | COc1ccc(C(=O)NC(=S)NC2CCCCC2)cc1 | 2.82 µM (active) | –
38 | COc1ccc(-n2nc3c(N4CCC(C(=O)NCc5ccccc5)CC4)nnc(C)c3c2C)cc1 | inactive | –
39 | CN(C)c1ccc(/C=C/C(=O)c2ccc(O)cc2)cc1[N+](=O)[O-] | 1.41 µM (active) | –
40 | Cc1cc(C)cc(N(CC(=O)NC2CCCC2)C(=O)CCC(=O)Nc2nccs2)c1 | inactive | –
41 | O=c1[nH]nc(CSCc2ccccc2Cl)[nH]1 | inactive | –
42 | COc1cccc(NC(=O)CSc2nnc(Cc3ccc(OC)c(OC)c3)o2)c1 | inactive | –
43 | CN(C)C(=O)c1ccc(NC(=O)c2ccccc2-c2ccccc2)cc1 | inactive | –
44 | CN(Cc1c(F)cccc1Cl)S(=O)(=O)c1cccs1 | inactive | –
45 | CC(C)[C@H](NC(=O)N1CC(=O)Nc2ccccc21)C(=O)N[C@@H](Cc1c[nH]c2ccccc12)C(=O)O | inactive | –
46 | COc1ccc(C(C)NC(=S)NC2CCCCC2)cc1OC (configuration not stated) | 11.2 µM (active) | –
47 | CCn1c(=N)n(CC(=O)c2cccc(OC)c2)c2ccccc21 | 6.31 µM (active) | –
48 | Cc1ccc2nc(SCC(=O)NC3CCCC3)[nH]c2c1 | inactive | –
49 | Cc1ccc(CCNC(=O)c2ccc3nc4ccccc4c(=O)n3c2)cc1 | inactive | –
50 | Cc1noc(C)c1CSCC(=O)N(CCC(C)C)c1c(N)n(Cc2ccccc2)c(=O)[nH]c1=O | inactive | –
51 | Cc1cccc(N(C(=O)c2sc(C)nc2C)C(C(=O)NCC2CCCO2)c2ccccc2)c1 (configuration not stated) | inactive | –
52 | O=Cc1c(NCCCN2CCCC2=O)c2ccccc2[nH]c1=O | inactive | –

Row | SMILES | Potency | activity change, negative = inhibition
53 | O=C(CCC(=O)N/N=C/c1ccc(Br)o1)N/N=C/c1ccc(Br)o1 | inactive | –
54 | Oc1ccccc1C=NC1CCCCC1N=Cc1ccccc1O (configuration not stated) | inactive | –
55 | CC1CN(S(=O)(=O)c2cccc(C(F)(F)F)c2)CN1C(=O)N1CCOCC1 (configuration not stated) | inactive | –
56 | Cc1ccc(/C=N/NC(=O)c2cc3ccccc3cc2O)o1 | 1.41 µM (active) | –
57 | CCn1c2ccccc2c2cc(NC(=S)N3CCOCC3)ccc21 | 3.16 µM (active) | –
58 | O=C(NCc1cccc(C(F)(F)F)c1)c1cccc(S(=O)(=O)N2CCN(Cc3ccccc3)CC2)c1 | inactive | –
59 | O=C(CCNC(=O)C1CCN(S(=O)(=O)c2ccccc2)CC1)NC1CC1 | inactive | –
60 | C/C(=N\NC(=O)c1ccccc1C)c1ccc(N2CCOCC2)cc1 | inactive | –
61 | Cc1[nH]n(C(N)=S)c(=O)c1N=Nc1ccc(Cl)cc1Cl | 0.562 µM (active) | –
62 | COc1ccc2c(Cl)c(C(=O)NCc3ccco3)sc2c1 | inactive | –
63 | CCn1c(=S)sc2c(=O)n(CC(=O)Nc3cccc(Br)c3)c(C)nc21 | inactive | –
64 | COc1ccc2cc(S(=O)(=O)Nc3ccccn3)ccc2c1 | inactive | –
65 | O=C(O)COc1ccc(/C=N/O)cc1Br | inactive | –
66 | COc1ccc(CN(C)C(=S)Nc2ccc(Cl)cc2Cl)cc1 | 17.8 µM (active) | –
67 | COc1cccc(NS(=O)(=O)c2ccc3[nH]cc(C(=O)NCCCOC(C)C)c(=O)c3c2)c1 | inactive | –
68 | CCOC(=O)c1cc2cc3ccccc3cc2oc1=O | inactive | –
69 | Cc1cc(Cl)c(S(=O)(=O)NCc2cccnc2)cc1OCC(N)=O | inactive | –
70 | CCn1c(SCC(=O)NC2CC2)nnc1-c1ccccn1 | inactive | –
71 | Cc1cc(=O)[nH]c(N/N=C/c2ccc3c(c2)OCCO3)n1 | inactive | –
72 | CN(CC(=O)Nc1c(Cl)cccc1Cl)C(=O)CNC(=O)C1CCCCC1 | inactive | –
73 | COc1ccc(CCNC(=O)Cc2ccc(C)cc2)cc1OC | inactive | –
74 | Cc1ccsc1C(=O)N[C@@H](C)c1nnc2ccccn12 | inactive | –
75 | CCC1=Nc2cc(C(=O)NCCCN3CCOCC3)ccc2Sc2ccc(Br)cc21 | inactive | –
76 | COc1ccc(-c2[nH]ncc2CN(C)Cc2c(C)n[nH]c2C)c(OC)c1 | inactive | –
77 | O=C(CCn1nnc2ccccc21)OCC(=O)c1ccc([N+](=O)[O-])cc1 | inactive | –
78 | COc1ccc(N(CC(=O)N/N=C/c2cccs2)S(=O)(=O)c2ccc(OC)c(OC)c2)cc1 | inactive | –

Row | SMILES | Potency | activity change, negative = inhibition
79 | COc1ccc2nc(NC(=O)[C@@H]3CCCN3C(=O)c3cccs3)sc2c1 | inactive | –
80 | O=C(O)c1ccc(S(=O)(=O)N2CCC(Cc3ccccc3)CC2)cc1 | inactive | –
81 | CCOC(=O)C1(CCOC)CCN(Cc2cc3ccccc3s2)CC1 | inactive | –
82 | CCCSc1nc2sc3c(c2c(=O)n1-c1ccc(OC)cc1)CCN(C)C3 | inactive | –
83 | Cc1cc(C)nc(SCC(=O)c2ccc(Cl)cc2)n1 | inactive | –
84 | Cc1cc(C)c(C#N)c(SCC(=O)Nc2ccccc2)n1 | inactive | –
85 | CCOC(=O)c1c(-c2ccccc2)oc2cc(Br)c(O)cc12 | inactive | –
86 | Cc1cc(=O)[nH]c(=S)[nH]1 | inactive | –
87 | O=C(C[C@H]1C(=O)N(c2ccc(F)c(F)c2)C[C@@H]1Cc1ccccc1)Nc1ccccc1 | inactive | –
88 | Cn1cnc2c1c(=O)n(Cc1ccccc1C#N)c(=O)n2C | inactive | –
89 | CC(C)(C)OC(=O)CNC(=O)c1[nH]cnc1C(=O)N[C@@H](Cc1ccccc1)C(=O)OCc1ccccc1 | inactive | –
90 | Cc1csc(=NC(=O)c2ccccc2)n1CCO | inactive | –
91 | Cc1cc(NC(=O)Nc2ccc(Cl)cc2)n(-c2ccccc2)n1 | inactive | –
92 | CCN1C(=S)N[C@@H](CCc2ccccc2)[C@H](C(=O)OC)[C@H]1C | inactive and 2.24 µM (active) | –
93 | O=C(Nc1ccncc1)c1ccc(Cl)c([N+](=O)[O-])c1 | inactive | –
94 | COc1ccc(-c2nc(CS(=O)(=O)CC(=O)NCc3cccc(Br)c3)c(C)o2)cc1 | inactive | –
95 | COc1ccc(NC(=O)c2cc([N+](=O)[O-])ccc2NC(=O)CNC2CCCCC2C)c(OC)c1 (configuration not stated) | inactive | –
96 | CC1C(=O)Nc2ccccc2N1C(=O)c1c(F)cccc1F (configuration not stated) | inactive | –
97 | CCOc1ccc(N(CC(=O)NCC2CCCO2)S(=O)(=O)c2ccc(C)cc2)cc1 (configuration not stated) | inactive | –
98 | Cc1ccccc1NC(=O)CCOc1ccccc1 | inactive | –
99 | CC(=O)Nc1ccc(NS(=O)(=O)c2ccc3c(c2)NC(=O)CC(=O)N3)cc1 | inactive | –
100 | COc1ccccc1NC(=S)N1CCC(NC(=O)C23CC4CC(CC(C4)C2)C3)CC1 | inactive | –
101 | C=CCNC(=O)CCCOc1cccc(C)c1 | inactive | –
102 | COc1cccc(CCNC(=O)c2cccc(NC(=O)C3=C(C)OCCS3)c2)c1 | inactive | –
